In the library only some 2.5% were active in any assay of this set; here they are far more common.
MEKK2wt PB1 HTS: raises or lowers MEK5 binding to wildtype human MEKK2 PB1 domain; 1.1% of 290,000 active; Q9Y2U5; binding response (% of control), % at 10 µM; bead flow cytometry, Alexa488-MEK5 binding to MEKK2 WT; actives lie on both sides; AID 1531; in the data active = binding response below about 67% or above about 130%
MEKK2 mut-MEK5: signal of MEK5 binding to mutant human MEKK2 PB1 domain; bead flow cytometry, Alexa488-MEK5 binding to MEKK2 mutant; percent response, % at 10 µM; 0.35% of 290,000 active; in the data active = percent response above about 24%, passing the limit was not always enough
UBC13 polyUb: blocks human UBC13 polyubiquitin chain formation; P61088; 0.47% of 330,000 active; AID 485273; inhibition, % at 20 µM; TR-FRET; in the data active = inhibition above about 45%, passing the limit was not always enough
MEKK3 PB1 HTS: MEKK3-MEK5 PB1 interaction, increase or decrease. AID 1529. 1.4% of 290,000 active. bead-based flow cytometry, Alexa488-MEK5 binding to MEKK3; actives lie on both sides; 0 = blocked by unlabeled MEK5, 100 = vehicle. binding response (% of control), % at 10 µM. Q99759;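 active = binding response more than 3 SD above or below the average of its plate-row segment, actives on both sides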;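 note: Alexa488 bead fluorescence after subtracting the streptavidin-only scavenger bead signal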
Target sequence (Q99759 whole entry, looked up): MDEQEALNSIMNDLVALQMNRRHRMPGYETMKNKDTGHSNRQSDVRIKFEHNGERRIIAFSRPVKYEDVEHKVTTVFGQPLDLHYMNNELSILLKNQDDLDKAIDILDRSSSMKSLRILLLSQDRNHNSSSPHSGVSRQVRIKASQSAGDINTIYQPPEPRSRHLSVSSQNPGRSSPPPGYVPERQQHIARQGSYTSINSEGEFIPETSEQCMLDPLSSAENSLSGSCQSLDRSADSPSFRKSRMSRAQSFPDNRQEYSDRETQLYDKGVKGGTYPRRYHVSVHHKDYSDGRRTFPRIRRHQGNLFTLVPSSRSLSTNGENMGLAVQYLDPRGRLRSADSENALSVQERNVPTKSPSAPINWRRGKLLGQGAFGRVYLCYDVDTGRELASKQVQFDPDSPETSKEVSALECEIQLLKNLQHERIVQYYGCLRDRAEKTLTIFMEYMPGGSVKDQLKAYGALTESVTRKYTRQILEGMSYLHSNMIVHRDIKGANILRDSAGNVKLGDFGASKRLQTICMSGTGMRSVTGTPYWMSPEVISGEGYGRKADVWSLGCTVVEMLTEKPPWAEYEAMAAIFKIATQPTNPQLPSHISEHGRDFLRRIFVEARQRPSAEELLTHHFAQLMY
Rce1 inh: blocks yeast Ras-converting enzyme; yeast membranes, quenched prenylated peptide cleavage fluorescence; 0.27% of 290,000 active; Q03530; calls only; AID 2563;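 active = fall in fluorescence gain of 50% or more versus controls, with final raw signal at or below 3038400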;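 note: plate controls were neutral control wells for no effect and wells lacking membranes for full effect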
MEKK2wt confirm: raises or lowers MEK5 binding to wildtype human MEKK2, retest. shares compounds with MEKK3 PB1 HTS. bead flow cytometry, Alexa488-MEK5 binding to MEKK2 WT; actives lie on both sides. binding response (% of control), % at 10 µM. 2.4% of 5,900 active. AID 1892; in the data active = binding response below about 16% or above about 210%; inactive = in between
MEKK2mut-MEK5: signal of MEK5 binding to mutant human MEKK2, retest. shares compounds with MEKK3 PB1 HTS. bead flow cytometry, Alexa488-MEK5 binding to MEKK2 mutant. percent response, % at 10 µM. 2% of 5,900 active. AID 1893; in the data active = percent response mostly above about 71%, no sharp cut-off; inactive = mostly below about 38%;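 note: higher means compound restores mutant binding toward wildtype level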
MEKK3 confirm: confirmation of inhibitors of MEK5 binding to human MEKK3; 1.8% of 5,900 active; bead flow cytometry, Alexa488-MEK5 binding to MEKK3; hits give low values; shares compounds with MEKK3 PB1 HTS; binding response (% of control), % at 10 µM;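 active = binding response below 72% of control, or above a set upper limit, though filed actives all read lower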;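 note: 100% = DMSO only wells and 0% = binding blocked by excess unlabeled MEK5; lower values mean stronger disruption of MEK5 binding to MEKK3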
Active calls of the source: *; i = inactive; x = no result shown; [ ] = dose if it differs, or a comment.

SMILES | MEKK2wt PB1 HTS | MEKK2 mut-MEK5 | UBC13 polyUb | MEKK3 PB1 HTS | Rce1 inh | MEKK2wt confirm | MEKK2mut-MEK5 | MEKK3 confirm
Cc1cc(C)nc(SCc2cnc(C)nc2N)n1 | 115 | 0 | 8 | 121 | i | x | x | x
CC(C)c1nnc(NC(=O)c2nc(S(=O)(=O)Cc3ccccc3)ncc2Cl)s1 | 101 | 3 | 41 | 102 | i | x | x | x
Cc1ccc(S(=O)(=O)N(CC(=O)Nc2ccc(Cl)c([N+](=O)[O-])c2)C2CCCCC2)cc1 | 146* | 27 | -1 | 107 | i | 132 | 20 | 106
CNS(=O)(=O)c1ccc2c(c1)NC(=O)C1CCCN21 (stereo unspecified) | 110 | 0 | -4 | 153* | i | 103 | 3 | 101
Cc1nc(Nc2nc(CSc3ccc(Cl)cc3)cc(=O)[nH]2)nc2ccccc12 | 104 | 0 | -2 | 132* | i | 104 | 2 | 105
CC1(OC(=O)CCc2ccccc2)C(=O)C=C2C=C(c3ccc(C#N)cc3)N(CCN3CCOCC3)C=C2C1=O (stereo unspecified) | 138* | 2 | -46 | 117 | i | 104 | 1 | 101
CCN1CCN(c2cc(C)c3cc(NC(=S)NCCCN4CCc5ccccc5C4)ccc3n2)CC1 | 177* | 21 | 36 | 117 | i | 169 | 52 | 107
COC(=O)Cn1c(=NC(=O)c2ccc(OC)c(OC)c2)sc2cc(OC)ccc21 | 101 | -2 | 23 | 106 | i | x | x | x
CC1=NN(c2ccccc2)C(=O)/C1=C/C=C/c1ccccc1 | 100 | -1 | -16 | 129* | i | 101 | 4 | 101
Cc1c(C(=O)NNS(=O)(=O)c2ccccc2)sc(=S)n1C | 113 | 0 | -7 | 139* | i | 97 | -5 | 102
O=C(COc1ccccc1)Nc1cccc(-c2ccc(N3CCOCC3)nn2)c1 | x | x | -1 | x | i | x | x | x
COc1ccc(-n2cnnc2SCC(=O)Nc2cc(S(=O)(=O)N3CCCCC3)ccc2C)cc1 | 111 | 2 | 12 | 105 | i | x | x | x
COc1ccc2c(c1)nc(SCC(C)O)n2C (stereo unspecified) | 108 | 4 | 0 | 132* | i | 102 | 11 | 105
CC(=O)c1cccc(NC(=O)N2CCC(NC(=O)C3CCCCC3)CC2)c1 | 97 | -1 | 4 | 99 | i | x | x | x
CSc1ncccc1C(=O)NNc1cc(Cl)ccc1Cl | 105 | 8 | 6 | 103 | i | x | x | x
COc1cccc(C2=CC(c3cccc(OC)c3OC)n3nnnc3N2)c1 (stereo unspecified) | 87 | -12 | -4 | 80*[inhibitor] | i | 96 | 0 | 104
CCC(C)[C@H](NC(=O)[C@@H]1Cc2c([nH]c3ccccc23)C2c3ccccc3C(=O)N21)C(=O)NCC1CCCO1 (stereo partly specified) | 102 | 0 | 2 | 101 | i | x | x | x
OCC1CCN(Cc2cn(Cc3ccccc3)nc2-c2cc3ccccc3o2)CC1 | 121 | 6 | 2 | 106 | i | x | x | x
CCOC(=O)NC(=O)CSc1nnnn1-c1ccc(C)cc1 | 2.0*[inhibitor] | -16 | -1 | 2.0*[inhibitor] | x | 104 | 2 | 107
N#Cc1c(N)sc(=S)c2c1CCCC2 | 66*[inhibitor] | -9 | -15 | 87 | i | 92 | -1 | 104
COc1cccc(-c2nc(CS(=O)(=O)CC(=O)Nc3cc(F)ccc3F)c(C)o2)c1 | 100 | -1 | -4 | 102 | i | x | x | x
CCOC(=O)c1c(CSc2ccc(C)cc2)n(C)c2cc(Br)c(O)c(CN(C)C)c12 | 145* | 43 | 8 | 104 | i | 142 | 21 | 111
CCCCc1ccc(-c2nc(N)n[nH]2)cc1 | 2.0*[inhibitor] | -21 | 1 | 1.0*[inhibitor] | i | 106 | 5 | 103
COc1cc(/C=C(\C#N)C(=O)NCCc2ccccc2)cc(OC)c1O | 105 | 2 | -81 | 101 | i | x | x | x
CCc1ccc(OCC(=O)Nc2ccncc2)c(Br)c1 | 102 | 0 | -6 | 105 | i | x | x | x
SMILES | MEKK2wt PB1 HTS | MEKK2 mut-MEK5 | UBC13 polyUb | MEKK3 PB1 HTS | Rce1 inh | MEKK2wt confirm | MEKK2mut-MEK5 | MEKK3 confirm
O=C1NNC(c2ccccc2)=N/C1=C\c1ccco1 | 44*[inhibitor] | -35 | -19 | 57 | i | 100 | 5 | 103
Cc1nnc(SCC(=O)Nc2ccc(F)cc2)n(N)c1=O | 105 | 9 | 3 | 103 | i | x | x | x
O=C(NCc1nc2ncc(Br)cc2[nH]1)c1ccccc1 | 0.0*[inhibitor] | -15 | 3 | 0.0*[inhibitor] | i | 90 | -4 | 95
O=C(CSc1nc2ccccc2c(=O)n1CCCO)Nc1ccc2c(c1)OCCO2 | x | x | 22 | x | x | x | x | x
CC(C)N=c1cc2n(-c3ccc(Cl)cc3)c3ccccc3nc-2cc1Nc1ccc(Cl)cc1 | 114 | 22 | -74 | 70*[inhibitor] | i | 95 | 14 | 53*
CCC1CCCCN1C(=O)CSc1nnc(-c2c[nH]c3ccccc23)o1 (stereo unspecified) | 97 | -2 | 8 | 96 | i | x | x | x
Cc1ccc2nc(N(CCCN(C)C)C(=O)CCc3ccccc3)sc2c1 | 137 | 5 | x | 139* | i | 139 | 12 | 102
COc1ccc(NC(=O)c2cnc(SCC(=O)NCCc3ccccc3)n(C)c2=O)cc1 | x | x | 41 | x | i | x | x | x
CCCCOc1ccc(CSCCN)cc1Cl | 169* | 41 | 17 | 128* | i | 108 | 3 | 97
COc1cc(CNC(C)c2ccccc2)cc(Br)c1OCc1ccccc1 (stereo unspecified) | 192* | 17 | 18 | 112 | i | 164 | 31 | 105
COc1ccc(C)cc1NC(=O)CSc1nc(=O)n(CCCN2CCOCC2)c2c1CCCC2 | x | x | 4 | x | i | x | x | x

Screening data from PubChem.
